# In ChEMBL document CHEMBL3988442, “University of Dundee, Small-Polar-MMV Screening Library” (2021):
# Tests used:
# [1] = target: T1, Aspartate--tRNA(Asp/Asn) ligase (Mycobacterium tuberculosis (strain ATCC 25618 / H37Rv)) (UniProt P9WFW3); assay: Assay for Asp RNA synthetase-1 from Mycobacterium tuberculosis; format: functional; design: scale not given: direction of the effect not stated beside the values; settings: 30 µM; note: in the data most compounds retested in dose-response had high values
# T1 sequence (whole entry): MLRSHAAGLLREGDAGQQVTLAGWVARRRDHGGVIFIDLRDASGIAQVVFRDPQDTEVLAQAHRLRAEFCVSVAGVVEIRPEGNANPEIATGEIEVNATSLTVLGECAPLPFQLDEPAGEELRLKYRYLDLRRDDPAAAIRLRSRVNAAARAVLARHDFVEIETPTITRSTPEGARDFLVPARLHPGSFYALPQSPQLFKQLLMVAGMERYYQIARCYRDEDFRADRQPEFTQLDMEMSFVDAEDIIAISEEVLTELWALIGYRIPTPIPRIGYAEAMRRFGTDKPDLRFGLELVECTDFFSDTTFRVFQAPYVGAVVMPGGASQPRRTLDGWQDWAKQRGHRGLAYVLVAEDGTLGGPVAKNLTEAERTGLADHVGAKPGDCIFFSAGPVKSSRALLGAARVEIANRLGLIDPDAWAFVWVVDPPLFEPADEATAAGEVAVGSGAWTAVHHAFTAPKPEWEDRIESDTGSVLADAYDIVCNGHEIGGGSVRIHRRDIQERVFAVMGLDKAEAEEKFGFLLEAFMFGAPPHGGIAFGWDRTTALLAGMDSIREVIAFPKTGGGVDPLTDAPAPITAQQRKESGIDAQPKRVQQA
# [2] = target: Shiga toxin 2 (Escherichia coli O157:H7) (UniProt P09385+P09386); assay: E. coli 0.157:H7 Shiga Toxin SOP - stx2 screening assay; format: functional; design: scale not given: direction of the effect not stated beside the values; settings: 30 µM
Compound,Percent Effect [1] [%],Percent Effect [2] [%]
CC(=O)NCC(=O)N1CCC2(CC1)CN(c1cccnc1)C(=O)CO2,2.37,-4.09
COC(=O)C(NC(=O)c1ccco1)c1cc(F)ccc1F (centres undefined),-3.92,7.37
Cc1nc(NC(=O)CNC(=O)c2c(F)cccc2Cl)n[nH]1,6.53,3.62
CNC(=O)CC1CCN(Cc2nc(-c3cccc(Cl)c3)oc2C)CC1,4.32,-21.3
CCCNC(=O)c1ccc2c(c1)C(=O)N(CC(C)C)C2=O,1.59,3.24
c1cnc2c(c1)cc([C@H]1CCCO1)n2CCN1CCCCC1,-0.551,-28.2
CN(C)S(=O)(=O)N1CCCC1CC(=O)c1cccs1 (centres undefined),2.35,-10.2
c1cnn(CC2CCCN2Cc2nc(-c3ccoc3)no2)c1 (centres undefined),0.0441,-0.74
Cc1nc(N2CCOCC2)nc2c1CCN(C(=O)NC1CCCC1)CC2,2.29,-52.5
O=C(CN(Cc1cccnc1)CC1CCCO1)Nc1ccc(F)cc1 (centres undefined),5.92,-3.06
COCCCN1CCC(NC(=O)C(C)C)CC1,-2.37,-36.2
CN(C)C(=O)CNC(=O)Nc1cccc(Cl)c1SC(F)F,4.9,-5.26
CN(Cc1ccco1)Cc1ccccc1CNC(=O)c1cc[nH]n1,0.435,9.38
Cc1noc(C)c1CN1C[C@@H]2COC[C@H](C(=O)N3CCCCO3)[C@@H]2C1,4.46,5.31
Cc1cc(CN2CCN(C(=O)CCc3cccc(F)c3F)CC2)on1,-2.44,-2.21
O=C(O)C1CCCCN1C(=O)c1cccc(C(F)(F)F)c1 (centres undefined),-1.94,33.5
Cn1cc(CN2CCCn3cnc(COCC4CC4)c3C2)cn1,1.66,-1.47
CCCNC(=O)Cn1nc(C(C)C)c2cnn(C(C)(C)C)c2c1=O,-6.33,8.81
COC1CC2(CCN(Cc3ccc4c(c3)OCO4)CC2)C1,-2.25,-2.07
CCSc1cc(C(=O)NCCC(=O)Nc2ccccn2)ccn1,-1.96,-56.5
Cc1nc(C)c(C(=O)NCCNc2ncccc2C#N)s1,0.324,-20.6
CN(C(=O)Cc1c[nH]c2ccccc12)C1CCN(c2ccccn2)CC1,-1.54,5.44
Cn1ccnc1CN1CCCN(C(=O)c2ccc(Cl)o2)CC1,-4.19,17.7
CC(=O)NCCC(=O)NCc1cccnc1-n1cnc2ccccc21,-1.62,-2.41

Compound,Percent Effect [1] [%],Percent Effect [2] [%]
Cc1ccc2cc(C3(O)CCN(C(=O)CN4CCCC4)CC3)ccc2n1,1.48,-47.1
CCCNC(=O)CNc1cc(C#N)ccc1OCC,-8.31,-4.19
CC1(C)CC(N(Cc2ccccc2)Cc2cccnc2)CC(C)(C)N1,-4.09,-6.83
O=C(CN1CCC(C(=O)c2cc(F)ccc2F)CC1)NC1CCCC1,-0.27,-63.4
CCc1nc(C2CCCN2Cc2nc(C3CC3)no2)no1 (centres undefined),-4.58,-6.89
CC(C)NC(=O)N1CCC2(CC(C(=O)NCc3cccnc3)=NO2)C1 (centres undefined),2.53,-11.6
COc1ccc(NC(=O)N2CCN(c3ncccn3)CC2)cn1,-4.63,-16.1
CCN(CC)CCNC(=O)c1cnc(C(C)(C)C)s1,-0.45,17.4
CCc1ncc2c(n1)CN(Cc1nc(-c3ccsc3)oc1C)CC2,2.25,25.2
COC(=O)c1cccn1C1CCN(C(=O)c2cn[nH]c2C)CC1,-3.31,-8.31
CC1c2ncc(Cn3cncn3)n2CCN1C1CCOCC1 (centres undefined),2.5,-1.95
COCc1cccc(CNCc2c(C)nn(C)c2N(C)C)c1,6.21,1.1
CCn1ncc2c1CCCC2NCc1cc(Cl)c(OC)c(OC)c1 (centres undefined),-2.06,1.68
Cc1ccsc1-c1nnc(C2CCN(Cc3ccc(F)cc3)CC2)o1,-1.86,-123
COCCNC(=O)c1ccc(C)c(-n2cccc2)c1,-0.779,-6.48
CN(C)C(=O)COCc1cncc2c1CCN(Cc1nccn1C)C2,10.5,-47.9
Cc1ccc(CNC(=O)Nc2nnc(C)s2)cn1,4.24,-6.66
CC(C)c1cc(NC(=O)CN2CCc3c(nc(C(C)C)n3C)C2)on1,-3.67,-13.4
CCC(NC(=O)C1CCN(S(=O)(=O)N(C)C)CC1)c1ccc(C)c(C)c1 (centres undefined),4.22,-32.8
COc1ccnc(N2CCN(C(=O)CN3CCCC3=O)CC2)n1,-1.88,13.5
COCCN(C)C(=O)Nc1ccc2c(ccn2CCOC)c1,-1.14,-20.9
Cc1nc(CN(C)C2CCN(CCCOc3ccccc3)C2)no1 (centres undefined),2.8,-39.6
COc1ccc(CNC(=O)N2CCC(Cc3cnn(C)c3)C2)cc1C (centres undefined),-2.9,18
